The values below come from publication PMC5540273 (PLoS ONE, 2017).

The structures appear in SMILES notation.
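Note: kd values determined as follow-up on hits from a single-replicate KINOMEscan panel screen.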

The first assay has as its system EPHB6.
With `Cl.Cn1ccc(-c2cccc(Nc3ccnc4cc(-c5nccs5)ccc34)c2)n1` [GW525701], the Kd (in general, the free concentration of one partner at which half of the binding sites on the other are occupied at equilibrium, for simple one-to-one binding) was 82 nM.

In turn, `CCc1nc(-c2cccc(N(C)S(=O)(=O)c3ccccc3)c2)c(-c2ccnc(Nc3ccc(N4CCN(C(C)=O)CC4)nc3)n2)s1` [GSK1645895] showed a Kd of 24 nM. For the compound `CCc1nc(-c2cccc(C)c2)c(-c2ccnc(NC(=O)c3ccccc3)c2)s1`, binding was characterised by a dissociation constant (Kd) of 7600 nM. Still for that read-out and setting: with `O=C(Nc1n[nH]c2nc(-c3ccco3)c(Br)cc12)c1ccc(CN2CCCC2)cc1.O=C(O)[C@H](O)[C@@H](O)C(=O)O` [SB-742352] the figure was 160 nM.

A further assay relates to ERBB2.
As to `Fc1cccc(COc2ccc(Nc3ncnc4sc(-c5ccc[nH]5)cc34)cc2Cl)c1` [GW707818], the Kd came out at 100 nM.

`CS(=O)(=O)CCNCc1ccc(-c2ccc3ncnc(Nc4ccc(OCc5ccccc5)c(Cl)c4)c3c2)o1.Cl` [GW574783] gave a Kd of 2.8 nM. As for `OCCOCCn1ccc2ncnc(Nc3ccc(Oc4cccc(Cl)c4)c(Cl)c3)c21`, binding was put at a Kd of 2.9 nM.

Compound `Cl.c1ccc(Cn2ncc3cc(Nc4ncnc5ccccc45)ccc32)cc1` [GW273749] yielded a Kd of 11 nM.

Turning to `Cl.Fc1ccccc1COc1ccc(Nc2ncnc3ccc(-c4nnc(C(F)(F)F)o4)cc23)cc1Cl` [GW424170], the Kd was found to be 110 nM. Same read-out and setting: the figure for `Cn1ccc2ncnc(Nc3ccc(Oc4cccc(Cl)c4)c(Cl)c3)c21` is 1.2 nM; for `Clc1cc(Nc2ncnc3cc[nH]c23)ccc1OCc1ccccn1` it is 9 nM; for `Fc1cccc(COc2ccc(Nc3ncnc4cc[nH]c34)cc2Cl)c1` it is 2.2 nM.

Take `O=C(CCO)NCCn1ccc2ncnc(Nc3ccc(Oc4cccc(C(F)(F)F)c4)c(Cl)c3)c21`: the Kd is 0.88 nM. The compound `COc1cc2ncnc(Nc3ccc(OCc4ccccc4Br)c(Cl)c3)c2cc1OC.Cl` [GI261590] returned a Kd of 17 nM. On the same count and under the same terms, with `Cl.c1ccc(Cn2ccc3cc(Nc4ncnc5ccccc45)ccc32)cc1` [GW275568] the figure was 14 nM; with `Oc1ccc2ncnc(Nc3ccc(OCc4ccccc4)cc3)c2c1` [GI262866], 27 nM; with `Cl.O=S(=O)(c1cccc(F)c1)c1ccc(Nc2ncnc3cc(Br)sc23)cc1Cl` [GSK306886], 95 nM.

Compound `CS(=O)(=O)CCNCc1nc(-c2ccc3ncnc(Nc4ccc(OCc5cccc(F)c5)c(Cl)c4)c3c2)cs1.Cl` [GW583340] displayed a Kd of 5.9 nM.

Consider `Fc1cccc(COc2ccc(Nc3ncnc4nn5ccccc5c34)cc2Cl)c1` [GW689066], for which the Kd stood at 24 nM.

Another assay relates to ERBB4.
For the compound `Fc1cccc(COc2ccc(Nc3ncnc4sc(-c5ccc[nH]5)cc34)cc2Cl)c1` [GW707818], the Kd was 560 nM. Same read-out and setting: the figure for `CS(=O)(=O)CCNCc1ccc(-c2ccc3ncnc(Nc4ccc(OCc5ccccc5)c(Cl)c4)c3c2)o1.Cl` [GW574783] is 28 nM. Compound `OCCOCCn1ccc2ncnc(Nc3ccc(Oc4cccc(Cl)c4)c(Cl)c3)c21` showed a Kd of 77 nM. With `Cl.c1ccc(Cn2ncc3cc(Nc4ncnc5ccccc45)ccc32)cc1` [GW273749], the affinity, expressed as Kd, was 61 nM.

With `Cn1ccc2ncnc(Nc3ccc(Oc4cccc(Cl)c4)c(Cl)c3)c21`, the Kd was found to be 74 nM. Same read-out and setting: the figure for `Fc1cccc(COc2ccc(Nc3ncnc4cc[nH]c34)cc2Cl)c1` is 320 nM.

`O=C(CCO)NCCn1ccc2ncnc(Nc3ccc(Oc4cccc(C(F)(F)F)c4)c(Cl)c3)c21`: the Kd was found to be 100 nM. `COc1cc2ncnc(Nc3ccc(OCc4ccccc4Br)c(Cl)c3)c2cc1OC.Cl` [GI261590] yielded a Kd of 27 nM. On the same count and under the same terms, with `Cl.c1ccc(Cn2ccc3cc(Nc4ncnc5ccccc45)ccc32)cc1` [GW275568] the figure was 140 nM.

`O=c1cc(N2CCOCC2)nc2n(Cc3cccc(Cl)c3)ccn12` [GSK2296823] had a Kd of more than 10000 nM. `CS(=O)(=O)CCNCc1nc(-c2ccc3ncnc(Nc4ccc(OCc5cccc(F)c5)c(Cl)c4)c3c2)cs1.Cl` [GW583340] registered a Kd of 26 nM. `Fc1cccc(COc2ccc(Nc3ncnc4nn5ccccc5c34)cc2Cl)c1` [GW689066] showed a Kd of 160 nM.
